# Inconclusive results are not listed. A number with no mark means an inactive call. Activity calls are given as the source filed them. Calls come from the whole dose curve; as a rule, active = well fitted inhibition curve with a large enough effect; inconclusive = small, poorly fitted or top-dose-only effect; inactive = flat fitted curve, though single readings scatter.
# Test system: Zika virus NS2B-NS3 protease
# Assay: Primary screen GU AMC qHTS for Zika virus inhibitors (AID 1347154);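 note: 0% = no-inhibitor control and -100% = no-enzyme control; nearly all actives have a fitted effect of over 70% in size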
# Conditions: Zika NS2B-NS3 unlinked protease, AMC fluorogenic substrate; series mostly up to 54.1 µM; activity change, negative = inhibition: at the top concentration
# Procedure, shortened: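 Fluorogenic AMC-substrate cleavage by noncovalent NS2B-NS3 protease complex (25 nM, pH 8.0 Tris buffer with Tween 20) followed for 15 minutes at room temperature (~20% conversion). Percent inhibition from ex340/em450 signal change, fitted by 4-parameter Hill equation.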
Compound,"activity change, negative = inhibition [%]",Potency
CC(=O)Nc1cc([As](=O)(O)O)ccc1O,-7.34,
CC(C)(C)NCC(O)c1cc(Cl)c(N)c(Cl)c1 (stereo not drawn),0.145,
COc1ccc(C(=O)c2c(C)n(CCN3CCOCC3)c3ccccc23)cc1,,inactive
CNC(=O)c1ccc(N2C(=S)N(c3ccc(C#N)c(C(F)(F)F)c3)C(=O)C23CCC3)cc1F,3.46,
CC1NCCOC1c1ccccc1 (stereo not drawn),1.25,
CCN(CC)CCOC(=O)C(O)(c1ccccc1)c1ccccc1,-1.03,
Clc1ccc(CCC(Cn2ccnc2)Sc2c(Cl)cccc2Cl)cc1 (stereo not drawn),,inactive
Clc1cccc(N2CCNCC2)c1,,inactive
OCCOc1ccccc1,0.226,
CN(C)[C@@H]1C(=O)C(C(N)=O)=C(O)[C@@]2(O)C(=O)C3=C(O)c4c(O)cccc4[C@@](C)(O)[C@H]3C[C@@H]12,-16.5,
CC[N+]1(C)CCCC(OC(=O)C(O)(c2ccccc2)c2ccccc2)C1 (stereo not drawn),4.88,
CN1CCN(C(=O)O[C@H]2c3nccnc3C(=O)N2c2ccc(Cl)cn2)CC1,,inactive
CCN(CC)CCN1C(=O)CN=C(c2ccccc2F)c2cc(Cl)ccc21,5.57,

# — PubChem BioAssay (NCATS)
